PubChem BioAssay (EPA / NIEHS)
Where “and” joins values, the source holds several entries; their conditions need not be identical. Identical values can stand only once. Results filed as inconclusive are left out. Where a structure was tested more than once in an assay, its records may differ in their call. Calls of active or inactive are those of the source. Rule for the calls, unless noted: active = hit-call score of the fitted dose curve at least 0.9, where 1 is the maximum; inactive = score below 0.9.

Tests used:
[1] = IUF_NPC1a_proliferation_area_72hr: Leibniz Research Institute for Environmental Medicine (IUF) 72-hour Neural Progenitor Cell Proliferation Area Assay (NPC1a) (AID 2284208)
How it was run: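 Proliferation is scored as sphere area gain in primary human fetal neural progenitors treated for 72 h in EGF/FGF-containing medium. Viability, LDH and BrdU readouts come from the same wells.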

[2] = IUF_NPC1_viability_72hr: Viability Assessment at 72 hours in the Leibniz Research Institute for Environmental Medicine (IUF) Neural Progenitor Cell Proliferation Assay (NPC1) (AID 2284209)
How it was run: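 Spheres of primary human neural progenitors were plated singly in proliferation medium and treated for 72 h. Mitochondrial reduction of resazurin was then measured by fluorescence and analysed against DMSO controls.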

[3] = BSK_BT_PBMCCytotoxicity: PBMC Cytotoxicity Assessment in the BioMAP Diversity Plus: BT Assay (AID 2284225); details: primary human B cells with PBMC;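 note: PBMC viability measured by Alamar Blue dye reduction fluorescence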
How it was run: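 Viability by Alamar Blue reduction (6 h, ex/em 546/580 nm) after 90 h culture of SEB/TSST-1-activated PBMC (20 ng/mL each) given compound 1 h before activation. DMSO served as baseline for curve fitting.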

[4] = read-out: Secreted IgG (sIgG), gene 3500; experiment: BSK_BT_sIgG: BioMAP Diversity Plus: BT Assay for Secreted IgG (sIgG) Biomarker Activity (AID 2284226); details: primary human B cells with PBMC
How it was run: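 Cells (B cells with peripheral blood mononuclear cells) are dosed, cultured 24 h, then supernatant IgG is measured by ELISA. DMSO serves as negative control; curves are fitted for signal increase.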

[5] = BSK_BT_Bcell_Proliferation: Viability Assessment in the BioMAP Diversity Plus: BT Assay for B cell Proliferation (AID 2284227); details: primary human B cells with PBMC
How it was run: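 Human B cell/PBMC co-culture; test chemical added; 72 h; TCA fix (10%), 0.1% SRB stain, A560 for total protein as a proliferation read-out; positive-direction fit vs DMSO baseline.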

[6] = read-out: Interleukin 6 (IL6), IL6 (gene 3569); experiment: BSK_BT_xIL6: BioMAP Diversity Plus: BT Assay for Interleukin 6 (IL6) Biomarker Activity (AID 2284228); details: primary human B cells with PBMC
How it was run: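 Chemical added to human B cell/PBMC co-culture → 24 h → supernatant IL-6 by Luminex xMAP → fit vs DMSO baseline, upward direction.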

[7] = CCTE_Mundy_HCI_Cortical_Synap_Neur_Matur_NeuriteSpotCountPerNeuriteLength: CCTE's Synaptogenesis and Neurite Maturation Assay in rat cortical cells for Neurite Spot Count per Neurite Length, Mundy Lab (AID 2284210)
How it was run: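 Neurite-associated synapse density (synaptophysin puncta per unit neurite length) is measured by fluorescence high-content imaging in rat cortical cultures treated from DIV 7 and fixed at DIV 12, with DMSO as negative control.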

[8] = CCTE_Mundy_HCI_Cortical_Synap_Neur_Matur_BPCount: CCTE's Synaptogenesis and Neurite Maturation Assay in rat cortical cells for Branch Point Count, Mundy Lab (AID 2284211)
How it was run: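 HCI read-out of branch points from MAP2/synaptophysin/Hoechst immunofluorescence; rat cortical cultures, AraC DIV 5, dosing DIV 7, fixed DIV 12; fit in positive direction vs DMSO baseline.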

[9] = CCTE_Mundy_HCI_Cortical_NOG_NeuriteCount: CCTE's Neurite Outgrowth Assay in rat cortical cells for Neurite Count, Mundy Lab (AID 2284212);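 note: cells fixed about two days after chemical exposure began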
How it was run: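 Rat cortical primary cells; compound added 2 h post-plating, 1/10 dilution of working solution. Anti-betaIII-tubulin/AF488 ICC; ArrayScan neurite count vs DMSO.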

[10] = CCTE_Mundy_HCI_Cortical_NOG_NeuriteLength: CCTE's Neurite Outgrowth Assay in rat cortical cells for Neurite Length, Mundy Lab (AID 2284213);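 for AC50: neurites imaged about 48 to 50 h after chemical exposure began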
How it was run: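 First, rat primary cortical cells were plated and, 2 h later, given test chemical as a 1/10 dilution. Finally, βIII-tubulin immunostaining enabled automated imaging of neurite length.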

[11] = CCTE_Mundy_HCI_Cortical_Synap_Neur_Matur_NeuriteLength: CCTE's Synaptogenesis and Neurite Maturation Assay in rat cortical cells for Neurite Length, Mundy Lab (AID 2284214)
How it was run: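 Cultures of rat primary cortical cells received chemical at DIV 7 and were fixed at DIV 12, after glial arrest with AraC at DIV 5. Neurite length was measured by automated imaging of MAP2 immunofluorescence.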

[12] = CCTE_Mundy_HCI_Cortical_Synap_Neur_Matur_NeuriteSpotCountPerNeuron: CCTE's Synaptogenesis and Neurite Maturation Assay in rat cortical cells for Neurite Spot Count per Neuron Count, Mundy Lab (AID 2284215)
How it was run: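 Synapse density is scored as synaptophysin spots along neurites per neuron in fixed rat cortical neurons, measured at DIV 12 after chemical dosing at DIV 7. DMSO is the negative control and activity baseline.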

[13] = TAMU_PeakParms_SingleDonor1434_Chronotropy: Texas A&M University (TAMU) 1.5-hr Human Induced Pluripotent Stem Cell (iPSC)-derived Cardiomyocytes Calcium (Ca+2) Flux Assay for Cardiotoxicity: Chronotropy (changes in peak frequency) (AID 2284217); details: actives raise or lower the signal
How it was run: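 Beat rate, as mean Ca2+-flux peak frequency, was read from donor 1434 iPSC cardiomyocytes 90 min after exposure to 0.2–100 uM test chemical (0.5% DMSO). Wells that stopped beating were excluded; EC05 from bidirectional DMSO-referenced fitting.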

[14] = CCTE_Mundy_HCI_Cortical_Synap_Neur_Matur_SynapseCount: CCTE's Synaptogenesis and Neurite Maturation Assay in rat cortical cells for Synapse Count, Mundy Lab (AID 2284218)
How it was run: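 Cells were plated, allowed 2 hr to attach, treated with AraC at DIV 5, then exposed to chemicals from DIV 7 until DIV 12. After fixation and MAP2/synaptophysin immunolabelling, synapses per neuron were quantified by automated imaging against DMSO.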

[15] = CCTE_Mundy_HCI_Cortical_Synap_Neur_Matur_NeuriteCount: CCTE's Synaptogenesis and Neurite Maturation Assay in rat cortical cells for Neurite Count, Mundy Lab (AID 2284222)
How it was run: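 Rat cortical neurons, 96-well; AraC DIV 5; chemical + media change DIV 7; end DIV 12. Fix PFA/Hoechst, anti-MAP2 + anti-synaptophysin IF. HCI neurite count vs DMSO baseline.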

[16] = CCTE_Mundy_HCI_Cortical_Synap_Neur_Matur_CellBodySpotCount: CCTE's Synaptogenesis and Neurite Maturation Assay in rat cortical cells for Cell Body Spot Count, Mundy Lab (AID 2284223)
How it was run: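 Synapse number at neuronal cell bodies was quantified as synaptophysin puncta per neuron in rat cortical cultures exposed from DIV 7 to DIV 12. Values were normalised to DMSO.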

[17] = CCTE_Mundy_HCI_hNP1_Pro_ResponderAvgInten: CCTE's Proliferation Assay in human neuroprogenitor cells, Mundy Lab (AID 2284224; active = hit-call score of the fitted dose curve at least 0.9, where 1 is the maximum;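 note: human neural progenitor cells hNP1 derived from WA09 embryonic stem cells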)
How it was run: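 Human neuroprogenitors (hNP1, WA09 lineage) receive test chemical after 40 to 44 hours of attachment. A four-hour BrdU pulse begins twenty hours later, followed by fixation and high content imaging; signal is referenced to DMSO controls.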

Measured: AC50

CCCCOCCOP(=O)(OCCOCCCC)OCCOCCCC
inactive: [1] | [2] | [3] | [4] | [5] | [6]

CCCCC(CC)COP(=O)(Oc1ccccc1)Oc1ccccc1 (stereo not drawn)
active: [3] 36.7 µM | [4] 16.1 µM | [5] 31.3 µM | [6] 20 µM
inactive: [1] | [2] | [7] | [8] | [9] | [10] | [11] | [12] | [13] | [14] | [15] | [16]

Nc1ccc([N+](=O)[O-])cc1Cl
inactive: [3] | [4] | [5] | [6]

CCOc1ccc(C(C)(C)COCc2cccc(Oc3ccccc3)c2)cc1
active: [7] 23.7 µM | [8] 26.8 µM | [9] 21.9 µM | [11] 3.81 µM | [12] 11.9 µM | [14] 15 µM
inactive: [1] | [2] | [10] | [15] | [16] | [17]

COC(=O)C(F)(F)C(F)(F)OC(F)(C(F)(F)F)C(F)(F)OC(F)=C(F)F (stereo not drawn)
inactive: [3] | [4] | [5] | [6]

CCOP(=S)(OCC)SCSCC
inactive: [1] | [2] | [9] | [10] | [15] | [16] | [17]
active: [7] 50 µM and 67.2 µM | [8] 80.7 µM and 50 µM | [11] 78.1 µM and 70.2 µM | [12] 50 µM | [14] 50 µM and 67.7 µM | [15] 81.1 µM | [16] 77.6 µM

CO/N=C(/C(=O)OC)c1ccccc1COc1ccccc1C
inactive: [2] | [17]
active: [1] 31.6 µM | [7] 3.36 µM | [8] 5.13 µM | [9] 19.1 µM | [10] 14.5 µM | [11] 6.23 µM | [12] 3.31 µM | [14] 3.28 µM | [15] 5.23 µM | [16] 3.33 µM

O=S1(=O)OCC2C(CO1)C1(Cl)C(Cl)=C(Cl)C2(Cl)C1(Cl)Cl (stereo not drawn)
active: [3] 32.9 µM | [4] 1.55 µM | [5] 25.9 µM | [6] 33 µM
inactive: [1] | [2]

CCOP(=S)(S)OCC
active: [4] 4.15 µM
inactive: [3] | [5] | [6]

O=P(Oc1ccccc1)(Oc1ccccc1)Oc1ccccc1
inactive: [1] | [2] | [13]

CC(C)(C)c1ccccc1OP(=O)(Oc1ccccc1)Oc1ccccc1
inactive: [1] | [2] | [7] | [15] | [16] | [3]
active: [8] 2.98 µM | [9] 19 µM | [10] 21.6 µM | [11] 1.6 µM | [12] 2.07 µM | [13] 32 µM | [14] 2.69 µM | [4] 13.5 µM | [5] 28.6 µM | [6] 29.2 µM

Cc1c([N+](=O)[O-])cc2c(c1[N+](=O)[O-])C(C)(C)CC2(C)C
active: [3] 33.2 µM | [4] 20 µM | [5] 20 µM
inactive: [6]

CC(C)Nc1ccc(Nc2ccccc2)cc1
active: [3] 2.89 µM | [4] 2.73 µM | [5] 2.3 µM | [6] 4.22 µM

FC(F)(F)C(F)(C(F)(F)F)C(F)(F)C(F)(F)CC1CO1 (stereo not drawn)
inactive: [17] | [3] | [4] | [5] | [6]

O=C(O)C(F)(F)OC(F)(F)C(F)(F)OC(F)(F)F
inactive: [3] | [4] | [5] | [6]
active: [5] 12.6 µM

O=C(O)C(F)(OC(F)(F)C(F)(F)C(F)(F)F)C(F)(F)F (stereo not drawn)
active: [3] 0.22 µM | [5] 220 nM and 291 nM
inactive: [1] | [2] | [7] | [8] | [9] | [10] | [11] | [12] | [14] | [15] | [16] | [17] | [3] | [4] | [5] | [6]
